Measurements taken from PubChem BioAssay AID1159580 (chemical genetic matrix, 2015).
Screen size: about 5,500 compounds; about 2,000 (36%) were called active. Another 18% or so got no clear call; they are omitted. No stated cut-off is given here; in the data, active means normalized growth mostly below about 0.91 (no sharp cut-off); inconclusive means no clear call, values can overlap the other calls; inactive means mostly above about 0.92. The list shows a part of the results.

Test: chemical genetic growth profiling, strain panel (AID 1159580);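 further: tested at 20 µM; growth read once vehicle control cultures reached saturation at 30 °C; 1 = growth at the plate median or of vehicle wells; lower values mean less growth of the strain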
Settings: S. cerevisiae deletion strains, growth OD
[1] = locus YAR019C, strain CDC15, active compounds read low
[2] = locus YBL105C, strain PKC1, active compounds read low
[3] = locus YBR135W, strain CKS1, active compounds read low
[4] = locus YBR136W, strain MEC1, active compounds read low
[5] = locus YBR160W, strain CDC28, active compounds read low
[6] = locus YDL017W, strain CDC7, active compounds read low
[7] = locus YDL028C, strain MPS1, active compounds read low
[8] = locus YDL101C, strain DUN1, active compounds read low
[9] = locus YDL108W, strain KIN28, active compounds read low
[10] = locus YDL132W, strain cdc53, active compounds read low
[11] = locus YDL214C, strain PRR2, active compounds read low
[12] = locus YDR052C, strain DBF4, active compounds read low
[13] = locus YDR054C, strain cdc34, active compounds read low
[14] = locus YDR226W, strain ADK1, active compounds read low
[15] = locus YDR477W, strain SNF1, active compounds read low
[16] = locus YER123W, strain YCK3, active compounds read low
[17] = locus YER133W, strain GLC7, active compounds read low
[18] = locus YFL009W, strain cdc4, active compounds read low
[19] = locus YFL029C, strain CAK1, active compounds read low
[20] = locus YFR003C, strain YPI1, active compounds read low
[21] = locus YFR019W, strain FAB1, active compounds read low
[22] = locus YFR028C, strain CDC14, active compounds read low
[23] = locus YGR040W, strain KSS1, active compounds read low
[24] = locus YGR052W, strain FMP48, active compounds read low
[25] = locus YGR092W, strain DBF2, active compounds read low
[26] = locus YHR030C, strain SLT2, active compounds read low
[27] = locus YHR079C, strain IRE1, active compounds read low
[28] = locus YHR082C, strain KSP1, active compounds read low
[29] = locus YHR205W, strain SCH9, active compounds read low
[30] = locus YIL147C, strain SLN1, active compounds read low
[31] = locus YJL095W, strain BCK1, active compounds read low
[32] = locus YJL128C, strain PBS2, active compounds read low
[33] = locus YJL157C, strain FAR1, active compounds read low
[34] = locus YJR016C, strain ILV3, active compounds read low
[35] = locus YJR066W, strain TOR1 (second series), active compounds read low
[36] = locus YJR066W, strain TOR1, active compounds read low
[37] = locus YKL048C, strain ELM1, active compounds read low
[38] = locus YKL067W, strain YNK1, active compounds read low
[39] = locus YKL101W, strain HSL1, active compounds read low
[40] = locus YKL193C, strain SDS22, active compounds read low
[41] = locus YKL203C, strain TOR2, active compounds read low
[42] = locus YLR113W, strain HOG1, active compounds read low
[43] = locus YLR133W, strain CKI1, active compounds read low
[44] = locus YLR403W, strain SFP1, active compounds read low
[45] = locus YML070W, strain DAK1, active compounds read low
[46] = locus YMR001C, strain CDC5, active compounds read low
[47] = locus YMR205C, strain PFK2 (second series), active compounds read low
[48] = locus YMR277W, strain FCP1, active compounds read low
[49] = locus YNL006W, strain LST8, active compounds read low
[50] = locus YNL020C, strain ARK1, active compounds read low
[51] = locus YNL161W, strain CBK1, active compounds read low
[52] = locus YNL183C, strain NPR1, active compounds read low
[53] = locus YNL207W, strain RIO2, active compounds read low
[54] = locus YNL307C, strain MCK1 (second series), active compounds read low
[55] = locus YOL078W, strain AVO1, active compounds read low
[56] = locus YOL136C, strain PFK27, active compounds read low
[57] = locus YOR061W, strain CKA2, active compounds read low
[58] = locus YOR119C, strain RIO1, active compounds read low
[59] = locus YOR231W, strain MKK1, active compounds read low
[60] = locus YOR329C, strain SCD5, active compounds read low
[61] = locus YPL031C, strain PHO85, active compounds read low
[62] = locus YPL153C, strain RAD53, active compounds read low
[63] = locus YPL204W, strain HRR25, active compounds read low
[64] = locus YPL209C, strain IPL1, active compounds read low
[65] = locus YPL256C, strain CLN2, active compounds read low
[66] = locus YPR025C, strain CCL1, active compounds read low
[67] = locus YPR106W, strain ISR1, active compounds read low
[68] = locus YPR111W, strain DBF20, active compounds read low
[69] = strain NNK1, active compounds read low
[70] = strain TSCII, active compounds read low

Measured: normalized growth

N#CC(C#N)=NNc1ccc(C(F)(F)F)cc1
active: [1] 0.135 | [2] 0.148 | [3] 0.135 | [4] 0.147 | [5] 0.168 | [6] 0.178 | [7] 0.311 | [8] 0.124 | [9] 0.152 | [10] 0.126 | [11] 0.131 | [12] 0.255 | [13] 0.138 | [14] 0.178 | [15] 0.116 | [16] 0.116 | [17] 0.11 | [18] 0.132 | [19] 0.138 | [20] 0.339 | [21] 0.12 | [22] 0.144 | [23] 0.113 | [24] 0.129 | [25] 0.105 | [26] 0.144 | [27] 0.155 | [28] 0.169 | [29] 0.0194 | [30] 0.397 | [31] 0.116 | [32] 0.149 | [33] 0.106 | [34] 0.13 | [35] 0.116 | [36] 0.146 | [37] 0.134 | [38] 0.113 | [39] 0.112 | [40] 0.118 | [41] 0.132 | [42] 0.166 | [43] 0.109 | [44] 0.0217 | [45] 0.106 | [46] 0.133 | [47] 0.104 | [48] 0.119 | [49] 0.194 | [50] 0.128 | [51] 0.137 | [52] 0.141 | [53] 0.155 | locus YNL222W, strain SSU72, active compounds read low 0.131 | [54] 0.133 | [55] 0.117 | [56] 0.111 | [57] 0.108 | [58] 0.119 | [59] 0.126 | [60] 0.187 | [61] 0.116 | [62] 0.107 | [63] 0.115 | [64] 0.135 | [65] 0.179 | [66] 0.154 | [67] 0.116 | [68] 0.122 | [69] 0.124 | [70] 0.137

N#CC(C#N)=NNc1cc(C(F)(F)F)ccc1OCC(F)(F)F
active: [10] 0.891 | [11] 0.611 | [14] 0.891 | [15] 0.572 | [16] 0.398 | [17] 0.459 | [21] 0.691 | [23] 0.611 | [24] 0.428 | [26] 0.445 | [28] 0.543 | [35] 0.437 | [36] 0.458 | [41] 0.71 | [42] 0.32 | [45] 0.623 | [48] 0.871 | [52] 0.329 | [58] 0.45 | [65] 0.33 | [70] 0.858
inactive: [1] 0.913 | [2] 0.927 | [3] 0.917 | [4] 0.894 | [5] 0.906 | [6] 0.953 | [7] 0.917 | [8] 0.911 | [9] 0.911 | [12] 0.913 | [13] 0.893 | [18] 0.919 | [19] 0.921 | [20] 0.975 | [22] 0.912 | [25] 0.818 | [27] 0.831 | [29] 0.814 | [30] 0.966 | [31] 0.533 | [32] 0.888 | [33] 0.814 | [34] 0.947 | [37] 0.88 | [38] 0.739 | [39] 0.787 | [40] 0.9 | [43] 0.868 | [44] 0.811 | [46] 0.9 | [47] 0.889 | [49] 0.976 | [50] 0.917 | [51] 0.899 | [53] 0.923 | [54] 0.734 | [55] 0.904 | [56] 0.693 | [57] 0.86 | [59] 0.782 | [60] 0.978 | [61] 0.703 | [62] 0.679 | [63] 0.688 | [64] 0.928 | [66] 0.923 | [67] 0.932 | [68] 0.895 | [69] 0.957
